Assay [1] can be described thus: qHTS assay to identify small molecule agonists of the estrogen receptor alpha (ER-alpha) signaling pathway in the presence of an antagonist - cell viability counter screen (AID 1259386).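 Also: series mostly up to about 92 µM; cells exposed to compounds for 22 h at 37 °C before the viability read; nearly all actives have a fitted effect of over 30% in size.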 In outline: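 In this counter screen, compound effects on VM7Luc4E2 viability were tested in the presence of the antagonist ICI-182,780 at 10.0nM final. Compounds were dosed at 15 concentrations, exposure lasted 22hr, and the CellTiter-Fluor signal was read.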
A general note: In qHTS, concentration-response curves come from the screen itself.

The target of assay [2] is Progesterone receptor (Homo sapiens) (UniProt P06401). Briefly: qHTS assay to identify small molecule agonists of the progesterone receptor (PR) signaling pathway (AID 1346784; calls by dose curve; also: nearly all actives have a fitted effect of over 30% in size). In outline: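 Compounds were tested for PR agonism in HEK 293T cells bearing a beta-lactamase gene under UAS control. Treatment lasted 16 hr at 37C; signal came from fluorescence of a FRET substrate.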

Assay [3] shares this target. In words: qHTS assay to identify small molecule antagonists of the progesterone receptor (PR) signaling pathway (AID 1346795; active = well fitted inhibition curve with a large enough effect in the signal ratio in the repeat runs, not every such curve was filed as active; the % refers to the signal ratio). In outline: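 In HEK293T cells bearing the PR-UAS-bla reporter, compound effects on promegestone-driven (1 nM) beta-lactamase expression are assessed after 16 hr using a fluorescent FRET substrate incubated 2 hr at room temperature.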
Assay [4] can be described thus: qHTS assay to identify small molecule agonists of the progesterone receptor (PR) signaling pathway - cell viability counter screen (AID 1346799; calls by dose curve; also: nearly all actives have a fitted effect of over 45% in size). In outline:
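Here, 3,000 PR-UAS-bla HEK293T cells per well were treated with compounds for 16 hr after a 6 hr preincubation at 37C and 5% CO2; cell viability is the CellTiter-Glo luminescence signal.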

A short description of assay [5]: qHTS assay to identify small molecule antagonists of the TGF-beta/Smad signaling pathway - cell viability counter screen (AID 1346824). Also: nearly all actives have a fitted effect of over 50% in size. In outline: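 Cytotoxicity counter-screen run in the same wells as the beta-lactamase Smad reporter read: CellTiter-Glo luminescence after 30 min at room temperature. HEK 293T SBE-bla cells had 5 hr compound exposure at 37 C with TGF-beta1 (0.25 ng/mL stock).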

Assay [6] is described as follows: qHTS assay to identify small molecule agonists of the TGF-beta/Smad signaling pathway - cell viability counter screen (AID 1346829). Also: top concentration of the series differs between compounds; nearly all actives have a fitted effect of over 45% in size. In outline:
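Tox21 qHTS format: SBE-bla HEK 293T cells treated with DMSO-dissolved compounds for 5 hr; CellTiter-Glo luminescence after 30 min at room temperature.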

The target in assay [7] is Thyrotropin-releasing hormone receptor (Homo sapiens) (UniProt P34981). In words: qHTS assay to identify small molecule antagonists of the thyrotropin-releasing hormone receptor (TRHR) signaling pathway (AID 1346877; active = well fitted inhibition curve with a large enough effect in the repeat runs, not every such curve was filed as active; also: series mostly up to about 51 µM). In outline: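 Kinetic fluorescence (3 min, 1 s resolution) following stimulation with TRH at 1 nM final; HEK293 cells bearing human TRHR; 5 min compound preincubation at RT; concentration-response over 15 points, triplicates.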

Assay [8] shares this target. Briefly: qHTS assay to identify small molecule agonists of the thyrotropin-releasing hormone receptor (TRHR) signaling pathway (AID 1346891; calls by dose curve; also: series mostly up to about 58 µM). In outline:
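Screening of agonists relied on calcium signalling in HEK293 cells expressing human TRHR: dye loading 2 h at 37 °C preceded compound addition and a 3-min fluorescence time course.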

Assay [9] is described as follows: Human pregnane X receptor (PXR) small molecule agonists, qHTS cell viability counter screen (AID 1346977). Also: nearly all actives have a fitted effect of over 50% in size. In outline: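 Tox21 qHTS format; PXR-Luc HepG2, 2,000/well, charcoal-stripped FBS 5%. Cpd exposure 24hr. Read: CellTiter-Fluor fluorescence, multiplexed with luciferase.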
Assay [10] can be described thus: Caspase-3/7 induction in HepG2 cells by small molecules, qHTS assay (AID 1346978). Also: nearly all actives have a fitted effect of over 15% in size. In outline:
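Caspase-3/7 induction was measured by Caspase-Glo 3/7 luminescence (30 min, room temperature) after a 17 hr compound exposure of wild-type HepG2 cells seeded at 2,000 per well and pre-incubated 5 hr.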

The nature of assay [11]: Caspase-3/7 induction in CHO-K1 cells by small molecules, qHTS assay (AID 1346980). Also: nearly all actives have a fitted effect of over 15% in size. In outline:
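Luminescent Caspase-Glo 3/7 read (30min, room temperature) quantified apoptosis induction. Cells were wild-type CHO-K1, treated with compound for 17hr at 37 C and 5% CO2.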

Assay [12] has as its target Nuclear receptor subfamily 1 group I member 2 (Homo sapiens) (UniProt O75469). Briefly: Human pregnane X receptor (PXR) small molecule agonists, qHTS assay (AID 1346982). Also: nearly all actives have a fitted effect of over 35% in size. Also: potency is read from the fitted curve at half-maximal effect. In outline:
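Reporter HepG2 cells expressing PXR-Luc are cultured in charcoal-stripped FBS (5%), treated with compounds for 24 hr at 37 C, and assayed by ONE-Glo luminescence after 30 min at room temperature.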

The target of assay [13] is Nuclear receptor subfamily 1 group I member 2 (Rattus norvegicus) (UniProt Q9R1A7). In words: Rat pregnane X receptor (rPXR) activation by small molecules, qHTS assay (AID 1346983). Also: nearly all actives have a fitted effect of over 20% in size. As to conditions: rPXR luciferase reporter cells, One-Glo luminescence, 24 h; stronger effect = higher value. In outline: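 Luminescent readout (One-Glo luciferase, 30 min room temperature) followed 24 hr compound treatment at 37 C of rPXR cells plated 2,000 per well and preincubated 5hr; qHTS format with compounds delivered in DMSO.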

For assay [14], the target named is Nuclear receptor subfamily 1 group I member 2 (Homo sapiens) (UniProt O75469). In words: CYP3A4 induction through human pregnane X receptor (PXR) by small molecules, qHTS assay (AID 1346984). Also: nearly all actives have a fitted effect of over 40% in size. In outline:
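Induction measured in HepG2-based DPX-2 cells co-expressing human PXR and a CYP3A4 promoter-driven luciferase. After a 24-hour compound exposure, cells received CYP3A4 luciferin substrate at 3uM final for 3 hours, and light output was then recorded.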

For assay [15] the target is unchanged. In words: Human pregnane X receptor (PXR) activation by small molecules, qHTS assay (AID 1346985). Also: nearly all actives have a fitted effect of over 40% in size. In outline:
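DPX-2 cells (HepG2 co-transfected with a PXR response element and a CYP3A4-promoter luciferase construct) were seeded at 2,000 per well, rested 5 hr at 37C, then exposed to DMSO-dissolved compounds for 24 hr. Activation was read as luciferase luminescence.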

Assay [16] addresses Acetylcholinesterase (Homo sapiens) (UniProt P22303). Briefly: Acetylcholinesterase (AChE) small molecule antagonists: colormetric cell-based qHTS assay (AID 1347395; calls by dose curve; also: nearly all actives have a fitted effect of over 30% in size). In outline:
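AChE inhibition read colorimetrically via DTNB–thiocholine in SH-SY5Y cells. Compound 30 min, substrate 90 min, both 37 C.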

Assay [17] can be described thus: qHTS assay to identify small molecule antagonists of the progesterone receptor (PR) signaling pathway - cell viability counter screen (AID 1346798). Also: series mostly up to about 92 µM; nearly all actives have a fitted effect of over 50% in size. In outline: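 Following a 4 hr attachment, PR-UAS-bla HEK293T cells in charcoal-stripped FBS medium were exposed to compounds with R5020 for 16 hr; CellTiter-Glo was added and luminescence read after 30 min at room temperature.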

Assay [18] is described as follows: qHTS assay to identify small molecule agonists of the TGF-beta/Smad signaling pathway (AID 1346859; active = well fitted activation curve with a large enough effect in the signal ratio in the repeat runs, not every such curve was filed as active; the % refers to the signal ratio; also: series mostly up to about 77 µM). In outline:
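Each well held 4,000 SBE-bla HEK 293T cells incubated overnight before compound addition; 5 hr later the cleavable FRET substrate went on for 2 hr at room temperature, and fluorescence was read at two emissions.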

Assay [19] is described as follows: Caspase-3/7 induction in HepG2 cells by small molecules, qHTS cell viability counter screen (AID 1346981). Also: series mostly up to about 92 µM; nearly all actives have a fitted effect of over 30% in size. In outline: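 In this quantitative HTS counter screen, compounds delivered in DMSO were left on unmodified HepG2 cells for 16 hr at 37 C. Viability was then determined fluorometrically with CellTiter-Fluor, in parallel with caspase-3/7 induction in the same wells.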

A short description of assay [20]: Caspase-3/7 induction in CHO-K1 cells by small molecules, qHTS cell viability counter screen (AID 1346979). Also: nearly all actives have a fitted effect of over 35% in size. In outline: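 CellTiter-Fluor viability check, qHTS format: wild-type CHO-K1, 16hr compound treatment, 1hr reagent incubation, fluorescence read.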

SMILES strings stand for the structures. Values without a mark were called inactive. Inconclusive results are not listed. Activity calls are given as the source filed them. Unless noted, calls follow the shape of the dose curve; as a rule, active = well fitted curve in the direction sought with a large enough effect in the repeat runs; inconclusive = weak or mixed curves; inactive = no such curve, though single readings can be large; an effect the other way counts as inactive or inconclusive.

The values below come from PubChem BioAssay (Tox21).
% is scaled to controls: 0 for no effect and ±100 for the full control effect.

Chain of Thyrotropin-releasing hormone receptor (Homo sapiens) (P34981 whole entry, looked up): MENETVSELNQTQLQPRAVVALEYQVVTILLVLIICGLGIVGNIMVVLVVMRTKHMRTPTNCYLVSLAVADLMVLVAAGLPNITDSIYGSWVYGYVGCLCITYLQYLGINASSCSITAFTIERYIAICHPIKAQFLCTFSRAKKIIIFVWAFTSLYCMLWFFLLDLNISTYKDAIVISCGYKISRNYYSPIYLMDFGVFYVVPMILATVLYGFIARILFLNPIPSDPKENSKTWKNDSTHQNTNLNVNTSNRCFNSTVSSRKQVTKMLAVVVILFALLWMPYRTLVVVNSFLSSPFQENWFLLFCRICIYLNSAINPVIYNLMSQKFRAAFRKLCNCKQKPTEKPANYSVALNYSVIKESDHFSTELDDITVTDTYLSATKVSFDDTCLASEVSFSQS
Chain of Acetylcholinesterase (Homo sapiens) (P22303 whole entry, looked up): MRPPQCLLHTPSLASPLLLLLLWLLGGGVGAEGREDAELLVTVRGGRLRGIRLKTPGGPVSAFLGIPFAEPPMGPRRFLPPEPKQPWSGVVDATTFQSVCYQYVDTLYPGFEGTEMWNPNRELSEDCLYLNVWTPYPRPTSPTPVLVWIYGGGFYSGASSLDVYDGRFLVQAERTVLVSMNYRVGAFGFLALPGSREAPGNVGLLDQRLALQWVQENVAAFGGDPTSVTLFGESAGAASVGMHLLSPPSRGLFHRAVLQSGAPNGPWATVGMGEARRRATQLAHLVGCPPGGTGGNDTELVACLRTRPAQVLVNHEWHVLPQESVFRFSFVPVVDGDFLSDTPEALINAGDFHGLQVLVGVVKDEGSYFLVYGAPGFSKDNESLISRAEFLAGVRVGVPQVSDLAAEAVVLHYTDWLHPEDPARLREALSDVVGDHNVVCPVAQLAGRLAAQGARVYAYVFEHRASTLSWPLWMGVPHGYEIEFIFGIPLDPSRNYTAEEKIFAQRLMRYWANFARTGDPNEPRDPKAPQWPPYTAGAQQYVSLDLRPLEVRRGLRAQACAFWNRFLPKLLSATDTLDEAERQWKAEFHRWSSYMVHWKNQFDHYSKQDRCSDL
Chain of Nuclear receptor subfamily 1 group I member 2 (Homo sapiens) (O75469 whole entry, looked up): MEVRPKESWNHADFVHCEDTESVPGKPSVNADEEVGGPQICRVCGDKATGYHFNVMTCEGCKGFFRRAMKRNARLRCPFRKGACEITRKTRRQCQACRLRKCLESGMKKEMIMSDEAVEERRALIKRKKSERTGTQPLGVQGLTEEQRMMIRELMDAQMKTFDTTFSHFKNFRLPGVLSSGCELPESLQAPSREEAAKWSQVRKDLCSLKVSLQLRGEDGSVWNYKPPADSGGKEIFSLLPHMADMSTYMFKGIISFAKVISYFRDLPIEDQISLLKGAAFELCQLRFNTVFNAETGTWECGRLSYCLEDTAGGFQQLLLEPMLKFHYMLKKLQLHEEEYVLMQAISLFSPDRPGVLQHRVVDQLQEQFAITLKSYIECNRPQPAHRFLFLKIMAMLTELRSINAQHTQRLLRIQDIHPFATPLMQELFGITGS
Chain of Progesterone receptor (Homo sapiens) (P06401 whole entry, looked up): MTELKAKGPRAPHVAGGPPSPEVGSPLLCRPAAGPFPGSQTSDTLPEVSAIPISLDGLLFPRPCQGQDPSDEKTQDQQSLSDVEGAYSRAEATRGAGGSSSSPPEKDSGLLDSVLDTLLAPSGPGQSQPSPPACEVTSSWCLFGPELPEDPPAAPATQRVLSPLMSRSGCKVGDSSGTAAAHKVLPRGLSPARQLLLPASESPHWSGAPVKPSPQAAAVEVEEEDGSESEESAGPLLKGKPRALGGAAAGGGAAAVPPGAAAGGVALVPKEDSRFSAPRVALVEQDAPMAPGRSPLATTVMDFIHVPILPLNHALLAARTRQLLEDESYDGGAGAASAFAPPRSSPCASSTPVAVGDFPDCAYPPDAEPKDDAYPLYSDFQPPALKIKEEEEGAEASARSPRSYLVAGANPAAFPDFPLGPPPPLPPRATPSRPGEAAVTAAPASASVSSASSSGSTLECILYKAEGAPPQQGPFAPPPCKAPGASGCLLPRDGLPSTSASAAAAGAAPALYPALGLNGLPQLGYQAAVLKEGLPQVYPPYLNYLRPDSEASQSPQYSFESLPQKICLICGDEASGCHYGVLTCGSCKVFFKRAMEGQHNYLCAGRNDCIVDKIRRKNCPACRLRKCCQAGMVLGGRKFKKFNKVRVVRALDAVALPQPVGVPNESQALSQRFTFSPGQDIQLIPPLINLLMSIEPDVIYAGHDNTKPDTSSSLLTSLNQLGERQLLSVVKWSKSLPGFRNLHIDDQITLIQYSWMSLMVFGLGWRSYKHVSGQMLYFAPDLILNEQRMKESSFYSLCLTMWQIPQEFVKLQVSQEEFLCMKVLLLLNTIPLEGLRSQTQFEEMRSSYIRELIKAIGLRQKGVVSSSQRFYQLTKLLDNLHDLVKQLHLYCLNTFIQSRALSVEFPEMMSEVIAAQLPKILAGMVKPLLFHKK
Chain of Nuclear receptor subfamily 1 group I member 2 (Rattus norvegicus) (Q9R1A7 whole entry, looked up): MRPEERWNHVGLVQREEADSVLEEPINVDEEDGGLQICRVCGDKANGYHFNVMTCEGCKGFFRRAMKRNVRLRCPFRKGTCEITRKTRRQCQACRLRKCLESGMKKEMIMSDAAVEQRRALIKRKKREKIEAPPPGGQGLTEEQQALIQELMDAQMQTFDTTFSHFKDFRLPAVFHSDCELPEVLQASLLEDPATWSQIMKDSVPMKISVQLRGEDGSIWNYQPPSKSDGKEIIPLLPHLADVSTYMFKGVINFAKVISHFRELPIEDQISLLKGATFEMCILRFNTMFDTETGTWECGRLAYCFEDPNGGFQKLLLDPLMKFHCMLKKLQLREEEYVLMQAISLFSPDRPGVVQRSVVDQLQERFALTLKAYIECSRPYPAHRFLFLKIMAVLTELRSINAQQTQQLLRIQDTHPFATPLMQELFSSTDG

For `COC1CC(=C(c2cccs2)c2cccs2)C[N+](C)(C)C1` (configuration not stated), the Potency entry in assay [1], in [2], in assay [3], in assay [4], in assay [5] and in [6] was “inactive” in each case. Moreover, the Potency entry in assay [7], in assay [9], in assay [10], in assay [11], in assay [12] and in assay [15] was “inactive” in each case. Further, in [16], the Potency result is “inactive”. The call in assay [8] and in assay [14] was inactive. Moreover, the max activation in assay [13] is -1.69%.

Turning to `CC(C)CCON=O`, the Potency entry in [1], in assay [2], in assay [3], in [17], in assay [5] and in assay [6] was “inactive” each time. The Potency entry in [7], in assay [9], in [10], in assay [11], in [19] and in [12] was “inactive” in each case. The Potency result in assay [15] and in assay [16] was “inactive” each time. Besides, the molecule was classed as inactive in [18] and in assay [14]. Also, in assay [13], the max activation is -3.41%.

As to `CCc1cnc(C2=NC(C)(C(C)C)C(=O)N2)c(C(=O)O)c1` (configuration not stated), the Potency entry in assay [1], in [2], in assay [17], in assay [4], in [5] and in [6] was “inactive” each time. Moreover, the Potency result in assay [7], in [9], in [10], in assay [20], in [11] and in [19] was “inactive” in each case. Also, the Potency result in [12] and in assay [16] was “inactive” each time. Moreover, the call in assay [18] and in [8] was inactive.

`CC(C)CCCCCCCOC(=O)c1ccccc1C(=O)OCCCCCCCC(C)C`: the Potency entry in [1], in assay [2], in [3], in assay [5], in assay [6] and in [7] was “inactive” throughout. In addition, the Potency entry in assay [9], in [10], in [11], in assay [12] and in assay [16] was “inactive” in each case. Also, the molecule was classed as inactive in assay [18] and in assay [8].

Consider `CCC1(C2=NCCN2)Cc2ccccc2O1` (configuration not stated), for which the Potency entry in [1], in assay [2], in [17], in [4], in assay [5] and in [6] was “inactive” each time. Further, the Potency result in assay [7], in [9], in [10], in assay [20], in assay [11] and in assay [12] was “inactive” in each case. Further, in assay [16], the Potency entry was “inactive”. Besides, the call in [8] was inactive.

In the case of `CCCCOC(=O)CCC(=O)OCCCC`, the Potency entry in assay [1], in [2], in assay [17], in [4], in [6] and in [7] was “inactive” throughout. Besides, the Potency result in [9], in assay [10], in assay [20], in [11], in [19] and in [16] was “inactive” in each case. Besides, the molecule was called inactive in assay [8].

As for `CN1CC[C@]23c4c5ccc(O)c4O[C@H]2[C@@H](O)CC[C@H]3[C@H]1C5`, the Potency result in assay [1], in assay [2], in [3], in [5], in assay [6] and in [7] was “inactive” each time. The Potency entry in assay [9], in [10], in assay [19], in assay [12] and in assay [16] was “inactive” in each case. In addition, the outcome in assay [18] and in [8] was inactive.

With `CCOC(=O)NC(O)C(Cl)(Cl)Cl` (configuration not stated), the Potency entry in assay [1], in assay [2], in assay [17], in [4], in [5] and in assay [6] was “inactive” throughout. For the same molecule, the Potency result in assay [9], in assay [10], in [20], in assay [11], in [19] and in assay [12] was “inactive” in each case. Further, the Potency entry in assay [15] and in [16] was “inactive” each time. For the same molecule, the molecule was classed as inactive in [18] and in [14]. Also, the max activation in [13] was -1.22%.

As to `CCOP(=S)(OCC)SCSc1cc(Cl)ccc1Cl`, the Potency entry in assay [1], in assay [2], in assay [3], in [5], in assay [6] and in assay [7] was “inactive” throughout. Also, the Potency result in [9], in assay [10], in assay [20], in [11], in assay [12] and in assay [16] was “inactive” in each case. The molecule was called inactive in assay [18] and in [8].

As for `O=C(Cc1ccccc1)c1ccccc1`, the Potency entry in assay [1], in assay [2], in [17], in assay [4], in [6] and in [7] was “inactive” throughout. Further, the Potency entry in assay [9], in assay [10], in [20], in [11], in [19] and in assay [16] was “inactive” throughout. Further, the outcome in assay [18] and in [8] was inactive. For the same molecule, the Potency in assay [12] is 61.1 µM (active).

With `CCC1(CCC(C)C)C(=O)NC(=O)NC1=O`, the Potency entry in assay [1], in assay [2], in assay [17], in assay [4], in assay [5] and in [6] was “inactive” throughout. The Potency entry in assay [9], in assay [10], in assay [11], in assay [19], in [12] and in [16] was “inactive” each time. Besides, the result in [18] was inactive.

For `CC(C)(C#N)C(C)(C)C#N`, the Potency entry in [1], in assay [2], in [17], in assay [4], in assay [5] and in assay [9] was “inactive” each time. The Potency entry in assay [10], in assay [11], in [19], in assay [12] and in assay [16] was “inactive” throughout.

For the molecule `Clc1ccc(Cl)c(Cl)c1`, the Potency result in assay [1], in assay [2], in [17], in assay [4], in [5] and in assay [6] was “inactive” each time. In addition, the Potency result in [7], in assay [9], in assay [10], in assay [11] and in [19] was “inactive” each time. For the same molecule, the outcome in assay [8] was inactive.

On to `CC(=O)OC(c1ccccc1)C(Cl)(Cl)Cl` (configuration not stated), for which the Potency entry in [1], in [2], in assay [17], in assay [4], in assay [5] and in assay [6] was “inactive” throughout. In addition, the Potency entry in [9], in assay [10], in [20], in assay [11], in assay [19] and in assay [12] was “inactive” throughout. Moreover, in assay [16], the Potency entry was “inactive”.
